Compounds without any hit were thinned out: in the full panel of roughly 79,000, 15% have a hit. Cut-off read from the data, not from the text of the source: active = growth inhibition above about 70%; inactive = the rest.
What was measured:
[1] = NCI Yeast Anticancer Drug Screen. Data for the rad50 strain (AID 155);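 note: 0% = growth of vehicle-only cultures of the same strain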; conditions: S. cerevisiae rad50 strain growth inhibition; at 50.0 µM; active compounds read high
Procedure, shortened: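 Growth of the mutant yeast was measured after compound exposure and referenced to vehicle-treated cultures.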

[2] = NCI Yeast Anticancer Drug Screen. Data for the mec2-1 strain (AID 157); conditions: S. cerevisiae mec2-1 strain, at 50.0 µM, active compounds read high
Procedure, shortened: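 Test agents were screened against the mec2-1 yeast strain, with defined DNA repair or cell cycle alteration. Growth was scored as inhibition against vehicle-only controls.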

[3] = NCI Yeast Anticancer Drug Screen. Data for the sgs1 mgt1 strain (AID 161);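 note: 0% = growth of cultures given vehicle only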; conditions: S. cerevisiae sgs1 mgt1 strain, at 50.0 µM, active compounds read high
Procedure, shortened: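 Read-out: growth inhibition vs vehicle controls. Cells: mutant yeast strain deficient in DNA damage repair.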

[4] = NCI Yeast Anticancer Drug Screen. Data for the cln2 rad14 strain (AID 165);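 note: 0% = growth equal to vehicle treated cultures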; conditions: S. cerevisiae cln2 rad14 strain, at 50.0 µM, active compounds read high
Procedure, shortened: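 Growth of compound-exposed yeast (cln2 rad14 genotype) measured and expressed as inhibition relative to vehicle.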

[5] = NCI Yeast Anticancer Drug Screen. Data for the bub3 strain (AID 167); conditions: S. cerevisiae bub3 mutant strain, at 50.0 µM, active compounds read high
Procedure, shortened: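 Whole-cell yeast assay. The mutant strain was incubated with compounds, and growth inhibition was determined by comparison with vehicle-treated cells.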

[6] = NCI Yeast Anticancer Drug Screen. Data for the mlh1 rad18 strain (AID 175); conditions: S. cerevisiae mlh1 rad18 strain growth inhibition; at 50.0 µM; active compounds read high
Procedure, shortened: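 In this whole-cell yeast screen, a strain with altered DNA damage repair is challenged with compound, and its growth is measured against matched vehicle-treated controls.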

Measured: growth inhibition

CC(C)(Oc1ccc2c(=O)cc(-c3ccccc3)oc2c1)C(=O)Nc1c(Cl)cccc1Cl
inactive: [1] 7.95% | [2] -18.8% | [3] 10.2% | [4] -59% | [5] 9.75% | [6] -14.8%

O=C(CC(=O)n1nc(-c2ccccc2)c(N=Nc2ccc([N+](=O)[O-])cc2)c1-c1ccccc1)Nc1ccc(Cl)cc1
inactive: [1] 35.6% | [2] 3.1% | [3] 52% | [4] 17.4% | [5] 53% | [6] 23.9%

Nc1nc(Cc2ccccc2)cc(-c2cc(Cc3ccccc3)nc(N)n2)n1
inactive: [1] 2.7% | [2] 4.7% | [3] 5.2% | [4] 1.8% | [5] -6.3% | [6] 1.7%

CC(=O)C1COC(O)C1C (stereo unspecified)
inactive: [1] -5.45% | [2] -21.9% | [3] -15.2% | [4] 13.4% | [5] -24.6% | [6] 2.05%

NCCCOC12CC3CC(CC(C3)C1)C2
inactive: [1] 6.1% | [2] -4.05% | [3] 38.8% | [4] -50.4% | [5] 7.6% | [6] 15.8%

COc1ccc(C2OCC(C)O2)cc1OC (stereo unspecified)
inactive: [1] -13.4% | [2] 16.1% | [3] -8.2% | [4] -31.4% | [5] -31.4% | [6] -7.3%

Nc1nc(CCC(=O)Nc2cccc(C(F)(F)F)c2)cc(-c2ccc3ccccc3c2)n1
inactive: [1] -8.3% | [2] -23.5% | [3] -77.7% | [4] -10.2% | [5] -5.5% | [6] -31.6%

CC(C)c1cccc2ccccc12
inactive: [1] 2.85% | [2] 0.2% | [3] -2.9% | [4] -13.8% | [5] -4.7% | [6] 13.4%

Oc1ccc(Cl)cc1N1CCOCC1
inactive: [1] 9.55% | [2] 24.1% | [3] 13.4% | [4] -15.2% | [5] -19.6% | [6] -15%

Cc1cccc(C)c1NC(=O)C1C(=O)N(c2c(C)cccc2C)C(=O)/C1=N\NC(N)=S (stereo unspecified)
inactive: [1] -15.2% | [2] -24.4% | [3] -37.4% | [4] -9.5% | [5] -31.1% | [6] -34.9%

Cc1ccccc1Nc1n[nH]c(=O)n1-c1ccccc1C
inactive: [1] 4.05% | [2] 6.65% | [3] 1.75% | [4] -12.5% | [5] 1.15% | [6] 2.9%

CCc1cccc(CC)c1N=Cc1ccccc1O
inactive: [1] 32.8% | [2] 11% | [3] 21.6% | [4] 16.1% | [5] 10.8% | [6] 19%

O=C(N/N=C/C=C/c1ccccc1)NNC(=O)c1cc([N+](=O)[O-])cc([N+](=O)[O-])c1
inactive: [1] 31% | [2] 10.8% | [3] 38.3% | [4] 13.8% | [5] 2.65% | [6] 24.2%

Cc1cc(N/N=C/c2ccnc3ccccc23)c2cc3c(cc2n1)OCO3
inactive: [1] 43.4% | [2] 18% | [3] 23.4% | [4] 27% | [5] 31.7% | [6] 20.9%

CCN1CCCCC(=N\O)/C(=N/O)CCCC1
inactive: [1] -12.8% | [2] -12.2% | [3] -20.1% | [4] -4.2% | [5] -51.6% | [6] -11.8%

CCOC(=O)c1ccc(Nc2nc3ccccc3nc2C(=O)OCC)cc1
inactive: [1] -31.8% | [2] -39.1% | [3] -4.95% | [4] -3.7% | [5] 18.4% | [6] -26.9%

CCOc1ccc(C(=O)OC)cc1
inactive: [1] 31.1% | [2] -3.45% | [3] 31% | [4] 16.8% | [5] 38.8% | [6] 23.7%

O=C(O)CCc1ccccc1C(=O)O
inactive: [1] 19.6% | [2] -19.6% | [3] -2% | [4] -9.8% | [5] -10.1% | [6] 9.5%

c1ccc2c(c1)CSc1ccccc1-2
inactive: [1] 9.8% | [2] -8.9% | [3] -6.4% | [4] -12.2% | [5] 7% | [6] -3.65%

O=C(OCCOc1ccc(Cl)cc1Cl)c1ccccc1O
inactive: [1] -2.4% | [2] -17.4% | [3] -1.85% | [4] -12.8% | [5] 11.6% | [6] 0.3%

CCC(CC)C(=O)NC(O)C(Cl)(Cl)C(C)Cl (stereo unspecified)
inactive: [1] 3.8% | [2] 27.1% | [3] 0.55% | [4] 20.3% | [5] 6.65% | [6] 14.6%

Nc1nc(N)c(N=Nc2ccc(Cl)cc2Cl)c(=O)[nH]1
inactive: [1] 18.6% | [2] -2.6% | [3] -6.45% | [4] 15.6% | [5] 14.8% | [6] 2.75%

c1ccc(CCc2cccnc2)nc1
inactive: [1] 26% | [2] -4.5% | [3] -21.6% | [4] 50% | [5] -6.1% | [6] -1.7%

CC(C)c1ccc(/C=C2/C=C(c3ccc4ccccc4c3)OC2=O)cc1
inactive: [1] -9.25% | [2] -1.7% | [3] -31.8% | [4] -3.75% | [5] -17.8% | [6] -18.9%

N#CC(C(=O)O)C1(c2ccccc2)CCCCC1 (stereo unspecified)
inactive: [1] -13% | [2] 4.95% | [3] -5.3% | [4] -16% | [5] 1.1% | [6] -3.45%

COC1/C=C\OC2(C)Oc3c(C)c(O)c4c(O)c(c5[nH]cnc5c4c3C2=O)NC(=O)/C(C)=C\C=C\C(C)C(O)C(C)C(O)C(C)C(OC(C)=O)C1C (stereo unspecified)
inactive: [1] 12.1% | [2] 3.8% | [3] 24% | [4] 28.2% | [5] 17.1% | [6] 21.4%

COC(=O)C1C(O)C(C(=O)OC)C(C)N(C)C1C (stereo unspecified)
inactive: [1] 7.35% | [2] -14.4% | [3] -41.5% | [4] -26.1% | [5] -18.2% | [6] -4.45%

C=C(C)C1CC/C(C)=C/CC[C@]2(C)O[C@H]2CC/C(COC(C)=O)=C\[C@@H]1O (stereo partly specified)
inactive: [1] -7.9% | [2] -8.7% | [3] 2.2% | [4] 3.65% | [5] -18.6% | [6] -54.6%

COc1ccc(C=Nc2c(O)ccc3ccccc23)cc1OC
inactive: [1] 12.6% | [2] -11.6% | [3] -24.9% | [4] -15.3% | [5] -17.4% | [6] -0.75%

CNC(=O)OCc1c(COC(=O)NC)c2n(c1C)CS(=O)(=O)C2
inactive: [1] -6.15% | [2] -16% | [3] -10.4% | [4] 6.5% | [5] 12.1% | [6] 15.5%

CC(=O)OCC(=O)[C@@]1(O)CC[C@H]2[C@@H]3CC[C@H]4[C@H](Br)C(=O)CC[C@]4(C)[C@H]3C(=O)C[C@@]21C
inactive: [1] -20.1% | [2] -33.1% | [3] -11.3% | [4] -12.8% | [5] -8.1% | [6] -23.9%

CCOC(=O)C1=C(C)N(NC(N)=O)C(C)(O)C12CCOC2=O (stereo unspecified)
inactive: [1] 32% | [2] 0% | [3] -10.8% | [4] 13.1% | [5] 3.2% | [6] 39%

COc1ccc(N=Nc2c(-c3ccccc3)nn(C(=O)CC(=O)Nc3ccc(OC)cc3)c2-c2ccccc2)cc1
inactive: [1] -17% | [2] -1.7% | [3] -0.8% | [4] -25.4% | [5] 11.7% | [6] -3.35%

O=c1[nH]c2cc(Br)c(Br)cc2c2ccc(Br)cc12
inactive: [1] 43% | [2] -3.8% | [3] 13.7% | [4] 1.3% | [5] 5.8% | [6] 5.15%

CCCCCCC1=CCCC1=O
inactive: [1] -3.5% | [2] -25.4% | [3] -3.35% | [4] -3.6% | [5] 2.55% | [6] 11.5%

CC(=O)c1ccc2ccccc2c1O
inactive: [1] 2.6% | [2] -11.7% | [3] -25.5% | [4] -11.1% | [5] -3% | [6] -5.45%

O=C(c1ccccc1CO)N1CCCCC1
inactive: [1] 10.8% | [2] 2.2% | [3] -1.55% | [4] -69% | [5] -9.2% | [6] -20.4%

C#CC(CC(C)CC(C)(C)C)N(C)C (stereo unspecified)
inactive: [1] 39% | [2] 22.8% | [3] 16.2% | [4] 17.8% | [5] 3.8% | [6] 31.3%

O=C1c2ccccc2C2(O)Oc3cccc(O)c3C12O (stereo unspecified)
inactive: [1] 6.45% | [2] 4.55% | [3] -2% | [4] -14.9% | [5] 2.85% | [6] 49.9%

O=C1Nc2ccccc2C1=O
inactive: [1] -0.85% | [2] 11.4% | [3] -31.8% | [4] -22.5% | [5] -12.3% | [6] -50%

Cc1ccc(N=C2c3cc([N+](=O)[O-])ccc3-c3ccc([N+](=O)[O-])cc32)cc1
inactive: [1] 15.1% | [2] -10.1% | [3] 0.35% | [4] -18.1% | [5] -4% | [6] -2.25%

From PubChem BioAssay (NCI)
